# Measured values from PubChem BioAssay (NCATS).
# “And” between values parts separate entries of the source, which are not always exact repeats. Identical values can stand only once. Records with an inconclusive call do not appear. A call without a number means that no potency is given here. Where a structure was tested more than once in an assay, its records may differ in their call. The source made the active and inactive calls. Unless noted, the call rests on the fitted dose curve; in most records, active means well fitted curve in the direction sought with a large enough effect; inconclusive means small, poorly fitted or top-dose-only effect, or another doubt; inactive means no such curve, though single readings can be large; an effect the other way counts as inactive or inconclusive.
# Experiments:
# [1] = biological target: Guanine nucleotide-binding protein G(i) subunit alpha-1 (Homo sapiens) (UniProt P63096); test: qHTS Assay for Inhibitors of RGS12 GoLoco Motif Activity (Green Fluorophore) (AID 879);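 further: negative values mean loss of peptide binding seen as reduced polarization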
# Guanine nucleotide-binding protein G(i) subunit alpha-1 (Homo sapiens), sequence (P63096 whole entry, looked up): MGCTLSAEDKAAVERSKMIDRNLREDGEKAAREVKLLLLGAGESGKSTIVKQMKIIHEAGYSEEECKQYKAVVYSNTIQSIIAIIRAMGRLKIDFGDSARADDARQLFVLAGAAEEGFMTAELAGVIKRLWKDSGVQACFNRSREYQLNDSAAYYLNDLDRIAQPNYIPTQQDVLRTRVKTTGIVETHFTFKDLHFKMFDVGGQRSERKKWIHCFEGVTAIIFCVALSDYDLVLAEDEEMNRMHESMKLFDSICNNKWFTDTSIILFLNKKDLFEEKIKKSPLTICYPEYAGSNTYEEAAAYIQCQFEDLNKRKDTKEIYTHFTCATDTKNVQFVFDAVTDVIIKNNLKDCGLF
# Procedure, shortened: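 Fluorescence polarization assay: 50 nM Gαi1 with 10 nM FITC-labeled RGS12 GoLoco peptide in 10 mM Tris pH 7.5, 150 mM NaCl, 0.1 mM GDP, 0.05% NP40, 10 min at room temperature with compound.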
# [2] = biological target: Cytochrome P450 3A4 (Homo sapiens) (UniProt P08684); test: qHTS Assay for Activators of Cytochrome P450 3A4 (AID 885); further: nearly all actives have a fitted effect of over 65% in size
# Cytochrome P450 3A4 (Homo sapiens), sequence (P08684 whole entry, looked up): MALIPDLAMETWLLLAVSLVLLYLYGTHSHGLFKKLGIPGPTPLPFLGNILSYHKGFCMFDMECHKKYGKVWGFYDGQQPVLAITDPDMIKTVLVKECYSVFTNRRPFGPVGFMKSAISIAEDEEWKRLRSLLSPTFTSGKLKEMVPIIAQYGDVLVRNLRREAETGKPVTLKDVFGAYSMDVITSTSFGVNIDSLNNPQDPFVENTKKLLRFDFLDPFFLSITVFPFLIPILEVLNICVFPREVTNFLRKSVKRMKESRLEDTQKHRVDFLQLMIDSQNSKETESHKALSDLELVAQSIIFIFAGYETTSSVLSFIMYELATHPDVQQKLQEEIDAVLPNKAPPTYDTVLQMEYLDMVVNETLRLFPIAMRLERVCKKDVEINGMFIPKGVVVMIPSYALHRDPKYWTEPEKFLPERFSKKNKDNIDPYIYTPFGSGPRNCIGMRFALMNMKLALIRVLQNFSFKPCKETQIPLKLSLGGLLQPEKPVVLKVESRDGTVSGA
# Procedure, shortened: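 20nM CYP3A4 + 25uM Luciferin-PPXE (=KM), 200mM KPO4; cpd 10 min RT; NADPH regen, 60 min RT; stop w/ detection buffer, 20 min; luminescence. Normalized to 57 uM ketoconazole.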
# [3] = biological target: Cytochrome P450 2D6 (Homo sapiens) (UniProt P10635); test: qHTS Assay for Inhibitors and Substrates of Cytochrome P450 2D6 (AID 891); further: nearly all actives have a fitted effect of over 60% in size; further: potency means the concentration at half of the fitted maximal effect
# Cytochrome P450 2D6 (Homo sapiens), sequence (P10635 whole entry, looked up): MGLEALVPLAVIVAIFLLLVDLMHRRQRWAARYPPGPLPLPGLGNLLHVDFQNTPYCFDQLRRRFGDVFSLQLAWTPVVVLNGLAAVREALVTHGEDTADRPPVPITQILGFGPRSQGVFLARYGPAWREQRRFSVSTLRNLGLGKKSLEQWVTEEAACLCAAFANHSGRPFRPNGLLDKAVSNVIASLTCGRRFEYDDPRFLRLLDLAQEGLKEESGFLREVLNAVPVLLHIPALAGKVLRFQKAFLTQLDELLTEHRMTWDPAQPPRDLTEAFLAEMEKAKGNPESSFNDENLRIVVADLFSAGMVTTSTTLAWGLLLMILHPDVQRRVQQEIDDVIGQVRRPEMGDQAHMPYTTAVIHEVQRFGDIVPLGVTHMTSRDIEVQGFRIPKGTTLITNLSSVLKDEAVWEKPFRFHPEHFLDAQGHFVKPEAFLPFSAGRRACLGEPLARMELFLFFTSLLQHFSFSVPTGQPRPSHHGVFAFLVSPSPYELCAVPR
# Procedure, shortened: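 Human CYP2D6 (5 nM) with 30 uM Luciferin-ME EGE (at Km) in 100 mM KPO4, compound preincubated 10 min, then NADPH regeneration system for 60 min at room temperature. Luciferin read by luminescence; normalized to 1.43 uM quinidine.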
# [4] = qHTS Assay for Identification of Small Molecule Antagonists for NFkB Signaling Pathway (AID 895; active means well fitted inhibition curve with a large enough effect in the signal ratio, with a control signal flat, not every such curve was filed as active; the % refers to the signal ratio; further: potency means the concentration at half of the fitted maximal effect)
# Procedure, shortened: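 ME-180 NFkB-bla cells (beta-lactamase under NFkB response element), plated overnight, treated with compound then 10 pM TNF alpha (about EC50) for 5 hrs at 37 C. LiveBLAzer FRET read at 460/530 nm emission, 405 nm excitation.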
# [5] = qHTS Assay for Identification of Small Molecule Antagonists for Thrombopoietin (TPO) Signaling Pathway (AID 918); details: TPO-dependent cell signaling reporter, antagonist mode; further: potency means the concentration at half of the fitted maximal effect; nearly all actives have a fitted effect of over 60% in size
# Procedure, shortened: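 First, Ba/F3 reporter cells expressing human TPO receptor were held overnight without IL-3. Next, compound and 26 pM TPO were added. After 24 hrs incubation at 37 C, luciferase luminescence under the Glycoprotein IIb promoter was recorded.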
# [6] = biological target: Muscarinic acetylcholine receptor M1 (Rattus norvegicus) (UniProt P08482); test: qHTS Assay for Antagonists of Acetylcholine Muscarinic M1 Receptor: Measurement of IP-One Response (AID 944); further: nearly all actives have a fitted effect of over 75% in size; further: potency means the concentration at half of the fitted maximal effect
# Muscarinic acetylcholine receptor M1 (Rattus norvegicus), sequence (P08482 whole entry, looked up): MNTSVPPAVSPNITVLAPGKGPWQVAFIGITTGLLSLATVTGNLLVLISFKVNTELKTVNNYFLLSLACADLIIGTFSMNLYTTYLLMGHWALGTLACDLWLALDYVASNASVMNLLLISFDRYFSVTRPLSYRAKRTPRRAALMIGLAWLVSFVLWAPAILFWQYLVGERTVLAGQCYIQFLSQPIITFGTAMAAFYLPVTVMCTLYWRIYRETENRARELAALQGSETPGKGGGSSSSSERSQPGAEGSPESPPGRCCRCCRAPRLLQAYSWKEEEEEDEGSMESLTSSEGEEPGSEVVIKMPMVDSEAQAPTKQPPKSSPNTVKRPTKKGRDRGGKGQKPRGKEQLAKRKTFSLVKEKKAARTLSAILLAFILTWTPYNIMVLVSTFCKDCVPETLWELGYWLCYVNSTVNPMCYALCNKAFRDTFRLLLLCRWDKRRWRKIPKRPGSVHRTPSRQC
# Procedure, shortened: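 Steps: plate transfected CHO-M1 cells overnight; add test compound, 10 min; add carbachol (200 nM, EC80) in stimulation buffer with LiCl; incubate 30 min; add labelled IP1 tracer and anti-IP1 antibody in lysis buffer; read HTRF after 10 min.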
# [7] = Cellular Toxicity (caspase-3) H-4-II-E (AID 663);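 further: cells exposed to compound for 16 hr before readout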
# Procedure, shortened: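 Rat hepatoma H-4-II-E cells (1500/well) plated 5 hr, then exposed to compound titrations for 16 hr at 37 °C. Caspase-Glo 3/7 luminescence read after 20 min at RT; data normalized to DMSO and 100 uM tamoxifen, AC50 from Hill fits.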
# [8] = Cellular Toxicity (caspase-3) Hek293 (AID 664);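 further: cells exposed to compound for 16 h at 37 °C before readout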
# Procedure, shortened: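 Activation of caspase-3/7 is measured as increased luminescence from cleaved peptide-aminoluciferin substrate in HEK293 cells treated 16 hours at 37 °C. AC50 values come from Hill-equation fits of concentration-response data.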
# [9] = Cellular Toxicity (caspase-3) N2a (AID 665);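 further: compound exposure lasted 16 h at 37 °C before readout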
# Procedure, shortened: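 Plated mouse neuroblastoma N2a cells received titrated compounds for 16 h in complete medium. Caspase activity was then detected with a peptide-aminoluciferin luminescent reagent.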
# [10] = Cellular Toxicity (caspase-3) NIH 3T3 (AID 666)
# Procedure, shortened: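 Concentration-response qHTS in NIH 3T3 mouse fibroblasts scores caspase-3/7 activation as rising luminescence after 16 hr compound exposure. Signals are scaled between DMSO-only and 100 uM tamoxifen.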
# [11] = Cellular Toxicity (caspase-3) Renal Proximal Tubule (AID 667);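 further: cells exposed to compound for 16 hours at 37 °C before detection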
# Procedure, shortened: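 Caspase-Glo 3/7 read-out, rat primary kidney proximal tubule cells. Compound exposure 16 h, 37 °C; detection after 1 h at RT. Activity scaled to DMSO and 10 uM staurosporine.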
# [12] = biological target: Cytochrome P450 2C9 (Homo sapiens) (UniProt P11712); test: qHTS Assay for Inhibitors and Substrates of Cytochrome P450 2C9 (AID 883); further: nearly all actives have a fitted effect of over 60% in size
# Cytochrome P450 2C9 (Homo sapiens), sequence (P11712 whole entry, looked up): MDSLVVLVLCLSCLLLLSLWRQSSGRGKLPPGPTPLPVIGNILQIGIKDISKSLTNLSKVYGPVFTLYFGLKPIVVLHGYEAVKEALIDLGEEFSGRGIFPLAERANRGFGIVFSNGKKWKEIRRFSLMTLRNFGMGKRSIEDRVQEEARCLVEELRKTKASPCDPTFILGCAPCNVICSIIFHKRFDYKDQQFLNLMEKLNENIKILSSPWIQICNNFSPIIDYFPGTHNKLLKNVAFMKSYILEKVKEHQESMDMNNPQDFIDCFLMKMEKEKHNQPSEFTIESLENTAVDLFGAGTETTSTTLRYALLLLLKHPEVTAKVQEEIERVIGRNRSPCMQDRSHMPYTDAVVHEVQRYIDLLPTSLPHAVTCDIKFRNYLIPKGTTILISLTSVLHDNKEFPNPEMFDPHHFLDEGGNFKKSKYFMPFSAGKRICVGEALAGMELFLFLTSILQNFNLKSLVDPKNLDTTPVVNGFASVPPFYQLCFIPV
# Procedure, shortened: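 Signal: luciferase luminescence reporting luciferin produced by CYP2C9. Conditions: 10nM enzyme, Luciferin-H 100uM at KM, 25mM KPO4, 37C, 60 min NADPH-driven reaction. Reference: 57uM sulphaphenazole as 100% inhibition.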
# [13] = Confirmation and Secondary Assay for Modulators of Hemoglobin Beta Chain Splicing at IVS2 654 locus (AID 910);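 further: HeLa cells stably carrying EGFP split by mutant beta-globin IVS2-654 intron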
# Procedure, shortened: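 HeLa cells stably expressing EGFP interrupted by β-globin IVS2-654 intron, seeded overnight in Opti-MEM/2% FCS, then treated 2 days at 37 °C. Restored splicing read as total peak GFP intensity per well by laser scanning cytometry (488 nm excitation, 500–520 nm emission); 500 nM antisense PNA as control.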
# [14] = Cell Viability - LYMP2-001 (AID 921);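 further: series mostly up to about 92 µM; cells exposed to compound for 24 h at 37 °C; nearly all actives have a fitted effect of over 70% in size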
# Procedure, shortened: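 A lymphoblastoid cell line of human origin was treated with library compounds across a concentration series for 24 hours, and viable cell number was estimated from ATP-driven luciferase light output. Hill modeling gave AC50.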
# [15] = biological target: Cytochrome P450 2C19 (Homo sapiens) (UniProt P33261); test: qHTS Assay for Inhibitors and Substrates of Cytochrome P450 2C19 (AID 899); further: nearly all actives have a fitted effect of over 60% in size; further: potency means the concentration at half of the fitted maximal effect
# Cytochrome P450 2C19 (Homo sapiens), sequence (P33261 whole entry, looked up): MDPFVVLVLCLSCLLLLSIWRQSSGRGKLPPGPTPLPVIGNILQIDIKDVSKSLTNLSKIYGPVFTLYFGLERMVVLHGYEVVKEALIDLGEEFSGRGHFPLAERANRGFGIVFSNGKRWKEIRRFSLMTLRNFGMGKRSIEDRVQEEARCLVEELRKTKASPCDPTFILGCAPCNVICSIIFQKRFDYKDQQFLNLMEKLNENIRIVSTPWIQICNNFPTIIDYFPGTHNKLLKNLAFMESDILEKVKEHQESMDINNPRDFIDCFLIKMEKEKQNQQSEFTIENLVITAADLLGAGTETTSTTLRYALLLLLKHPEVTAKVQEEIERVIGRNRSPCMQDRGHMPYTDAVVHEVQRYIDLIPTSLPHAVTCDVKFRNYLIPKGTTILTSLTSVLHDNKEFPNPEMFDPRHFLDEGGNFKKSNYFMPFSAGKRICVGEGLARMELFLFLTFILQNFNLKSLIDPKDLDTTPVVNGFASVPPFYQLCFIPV
# Procedure, shortened: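 Signal comes from luciferase acting on luciferin released by CYP2C19-mediated hydroxylation of Luciferin-H EGE, 10uM (KM). Assay mix: 5nM enzyme, 50mM KPO4; 60 min at 37C with NADPH regeneration. Data normalized against 57uM ketoconazole.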
# [16] = qHTS Assay for Identification of Small Molecule Agonists for Thrombopoietin (TPO) Signaling Pathway (AID 917)
# Procedure, shortened: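 IL-3-dependent murine pro-B Ba/F3 cells, stably transfected with human TPO receptor and GpIIb-promoter luciferase, are incubated 24 hrs at 37 C with test compound and 26 pM TPO; luciferase signal is read after 10 min at room temperature.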
# [17] = Confirmation and Secondary Assay for Modulators of Hemoglobin Beta Chain Splicing at IVS2 705 locus (AID 930);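 further: HeLa cells stably expressing the EGFP-705 splicing reporter; series mostly up to about 46 µM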
# Procedure, shortened: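 HeLa cells stably carrying EGFP interrupted by mutant beta-globin IVS2-705 intron (CMV-driven) were seeded at 500 cells/well, treated next day with compound for 2 days at 37C; corrected splicing restores EGFP, read as total peak GFP intensity per well.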
# [18] = biological target: Muscarinic acetylcholine receptor M1 (Rattus norvegicus) (UniProt P08482); test: qHTS Assay for Antagonists of Acetylcholine Muscarinic M1 Receptor: Kinetic Measurement of Intracellular Calcium Response (AID 943);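 further: Fluo-4 calcium signal as peak divided by basal fluorescence over 4 min; series mostly up to about 35 µM; nearly all actives have a fitted effect of over 75% in size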
# Procedure, shortened: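 Intracellular calcium flux, recorded with Fluo-4 in a kinetic plate reader, served as signal; the response to carbachol at EC80 (100 nM final) was taken as maximal over minimal fluorescence after a 10 min compound pre-incubation in rat M1-CHO cells.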
# [19] = biological target: Cytochrome P450 3A4 (Homo sapiens) (UniProt P08684); test: qHTS Assay for Inhibitors and Substrates of Cytochrome P450 3A4 (AID 884); further: series mostly up to about 57 µM; nearly all actives have a fitted effect of over 50% in size
# Procedure, shortened: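 20 nM human CYP3A4 with 25 uM Luciferin-PPXE (at KM) in 200 mM KPO4, preincubated 10 min with compound; NADPH regeneration started a 60 min RT reaction. Luciferin detected by luminescence, normalized to 57 uM ketoconazole as full inhibition.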
structure (smiles),measurement,setting,value
CNCCCC1c2ccccc2C=Cc2ccccc21,outcome,[1],inactive
same,outcome,[2],inactive
same,Potency,[3],3.98 µM (active)
same,Potency,[4],8.91 µM (active)
same,Potency,[5],10 µM (active)
same,Potency,[6],0.398 µM (active)
Nc1ccc(S(=O)(=O)Nc2nccs2)cc1,outcome,[7],inactive
same,outcome,[8],inactive
same,outcome,[9],inactive
same,outcome,[10],inactive
same,outcome,[11],inactive
same,Potency,[12],inactive
same,outcome,[13],inactive
NC(=O)N/N=C/c1ccc([N+](=O)[O-])o1,outcome,[7],inactive
same,outcome,[8],inactive
same,outcome,[9],inactive
same,outcome,[10],inactive
same,outcome,[11],inactive
same,outcome,[13],inactive
same,outcome,[14],inactive
CCCCOC(=O)c1ccc(O)cc1,outcome,[7],inactive
same,outcome,[8],inactive
same,outcome,[9],inactive
same,outcome,[10],inactive
same,outcome,[11],inactive
same,Potency,[15],6.31 µM (active)
same,outcome,[14],inactive
Oc1cccc(O)c1,outcome,[7],inactive
same,outcome,[8],inactive
same,outcome,[9],inactive
same,outcome,[10],inactive
same,outcome,[11],inactive
same,outcome,[2],inactive
same,outcome,[13],inactive
same,outcome,[14],inactive
NC(N)=NCCC[C@H](N)C(=O)O,outcome,[1],inactive
same,Potency,[12],inactive
same,Potency,[3],inactive
same,outcome,[16],inactive
same,Potency,[6],inactive
NC(=O)c1ncn([C@@H]2O[C@H](CO)[C@@H](O)[C@H]2O)n1,outcome,[7],inactive
same,outcome,[8],inactive
same,outcome,[9],inactive
same,outcome,[10],inactive
same,outcome,[11],inactive
same,outcome,[1],inactive
same,outcome,[14],inactive
same,Potency,[6],inactive
Cc1c(O)cccc1C(=O)N[C@@H](CSc1ccccc1)[C@H](O)CN1C[C@H]2CCCC[C@H]2C[C@H]1C(=O)NC(C)(C)C,outcome,[9],inactive
same,outcome,[10],inactive
same,outcome,[11],inactive
Cc1cc2nc3c(=O)[nH]c(=O)nc-3n(C[C@H](O)[C@H](O)[C@H](O)CO)c2cc1C,outcome,[7],inactive
same,outcome,[8],inactive
same,outcome,[9],inactive
same,outcome,[10],inactive
same,outcome,[11],inactive
same,outcome,[2],inactive
same,outcome,[14],inactive
[Cl][In]([Cl])[Cl],outcome,[7],inactive
same,outcome,[8],inactive
same,outcome,[9],inactive
same,outcome,[10],inactive
same,outcome,[11],inactive
same,outcome,[14],inactive
O=C1c2c(O)cccc2Cc2cccc(O)c21,outcome,[7],inactive
same,outcome,[8],inactive
same,outcome,[9],inactive
same,outcome,[10],inactive
same,outcome,[11],inactive
same,outcome,[13],inactive
same,outcome,[14],inactive
same,Potency,[17],inactive
CCCCCCCCCCCCOS(=O)(=O)O,outcome,[7],inactive
same,outcome,[8],inactive
same,outcome,[9],inactive
same,outcome,[10],inactive
same,outcome,[11],inactive
same,outcome,[14],inactive
NCCNCCNCCNCCN,outcome,[7],inactive
same,outcome,[8],inactive
same,outcome,[9],inactive
same,outcome,[10],inactive
same,outcome,[11],inactive
same,outcome,[14],inactive
CN(C)CCCN1c2ccccc2CCc2ccccc21,outcome,[1],inactive
same,outcome,[12],inactive
same,outcome,[2],inactive
same,outcome,[15],inactive
same,outcome,[16],inactive
COC(=O)C1=C(C)NC(C)=C(C(=O)OC)C1c1ccccc1[N+](=O)[O-],outcome,[7],inactive
same,outcome,[8],inactive
same,outcome,[9],inactive
same,outcome,[11],inactive
same,outcome,[1],inactive
same,outcome,[13],inactive
O=C1O[C@H]([C@@H](O)CO)C(O)=C1O,outcome,[7],inactive
same,outcome,[8],inactive
same,outcome,[9],inactive
same,outcome,[10],inactive
same,outcome,[11],inactive
same,outcome,[14],inactive
CC(C)C(=O)c1c(C(C)C)nn2ccccc12,outcome,[1],inactive
same,Potency,[12],inactive
same,Potency,[3],inactive and 39.8 nM (active)
same,Potency,[15],inactive
same,outcome,[16],inactive
same,Potency,[18],inactive
same,Potency,[6],inactive
Cc1cc(CC(=O)O)n(C)c1C(=O)c1ccc(Cl)cc1,outcome,[7],inactive
same,outcome,[8],inactive
same,outcome,[9],inactive
same,outcome,[10],inactive
same,outcome,[11],inactive
same,outcome,[13],inactive
same,outcome,[14],inactive
CCN(CC)CCNC(=O)c1cc(Cl)c(N)cc1OC,outcome,[1],inactive
same,Potency,[19],inactive
same,outcome,[13],inactive
same,outcome,[16],inactive
same,Potency,[6],inactive
CC1(C)[C@@H]2CC[C@@]1(C)C(=O)C2,outcome,[7],inactive
same,outcome,[8],inactive
same,outcome,[9],inactive
same,outcome,[10],inactive
same,outcome,[11],inactive
same,outcome,[14],inactive
NCCNCCNCCN,outcome,[7],inactive
same,outcome,[8],inactive
same,outcome,[9],inactive
same,outcome,[10],inactive
same,outcome,[11],inactive
same,outcome,[14],inactive
